Results as given in article PMC11024108.

Target: Actin-related protein 2/3 complex subunit 2 (UniProt Q9CVB6)
Test: cross-link between two proteins; cross-linking mass spectrometry

Listed as a hit, yes:
Actin-related protein 3B, Q641P0
Actin-related protein 3, Q99JY9
Actin-related protein 2, P61161

Target: Histone H2B type 1-L (UniProt Q99880)
Test: as above

Listed as a hit, yes:
Histone H2B type 1-C/E/F/G/I, P62807
Histone H3.2, Q71DI3
Histone H2A type 1-J, Q99878

Target: Histone H2B type 1-M (UniProt Q99879)
Test: as above

Listed as a hit, yes:
Histone H2B type 1-C/E/F/G/I, P62807
Histone H3.2, Q71DI3
Histone H2A type 1-J, Q99878
Histone H4, P62805
